These results are taken from PubChem BioAssay (Tox21).

Experiment [1] is described as follows: qHTS assay to identify small molecule antagonists of the estrogen related receptor (ERR) signaling pathway from Tox21 library - cell viability counter screen (AID 1224834). Further: nearly all actives have a fitted effect of over 30% in size. Further: potency means the concentration at half of the fitted maximal effect. The method in brief:
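Viability readout (CellTiter-Fluor fluorescence, 30 min at 37 C) multiplexed with the ERR assay; cells treated 17.5 h at 37 C with compounds delivered in DMSO.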

Experiment [2] has as its target Luciferin 4-monooxygenase (Photinus pyralis) (UniProt P08659). In words: qHTS assay to identify small molecule inhibitors of firefly luciferase (AID 1224835). Further: nearly all actives have a fitted effect of over 25% in size. Further: potency means the concentration at half of the fitted maximal effect. In short, it runs like this:
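Quantitative HTS format; KM concentrations of both substrates. Purified P. pyralis FLuc activity quantified from luminescence images.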

Experiment [3] in a line: qHTS assay to identify small molecule agonists of the constitutive androstane receptor (CAR) signaling pathway - cell viability counter screen (AID 1224836). Further: nearly all actives have a fitted effect of over 45% in size. In short, it runs like this: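 Viability read-out: CellTiter-Fluor fluorescence after 23 h compound exposure at 37 C/5% CO2 in double-stable HepG2-CYP2B6-hCAR cells, with PK11195 present at 0.75 uM final; compounds tested in 15-point titration.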

Experiment [4] can be described thus: qHTS assay to identify small molecule antagonists of the constitutive androstane receptor (CAR) signaling pathway - cell viability counter screen (AID 1224837). Further: nearly all actives have a fitted effect of over 45% in size. In short, it runs like this:
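Fluorescence from CellTiter-Fluor served as the viability signal. Human hepatoma HepG2 cells stably bearing hCAR and CYP2B6-2.2kb received compound plus CITCO (50 nM final) for 23 hr.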

Experiment [5] has as its target Nuclear receptor subfamily 1 group I member 3 (Homo sapiens) (UniProt Q14994). As to the kind of experiment: qHTS assay to identify small molecule antagonists of the constitutive androstane receptor (CAR) signaling pathway (AID 1224838).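 Further: HepG2 cells stably expressing hCAR with CYP2B6 luciferase reporter stimulated by CITCO; nearly all actives have a fitted effect of over 40% in size.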 In short, it runs like this:
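Quantitative HTS in double-stable HepG2-CYP2B6-hCAR cells. After 4 h plating, cells get compound (15 concentrations) and CITCO at 50 nM final, incubate 24 h at 37 C, then ONE-Glo luminescence is read.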

The target is the same in experiment [6]. In words: qHTS assay to identify small molecule agonists of the constitutive androstane receptor (CAR) signaling pathway (AID 1224839). Further: nearly all actives have a fitted effect of over 15% in size. Further: potency means the concentration at half of the fitted maximal effect.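 On activation: HepG2 cells stably carrying human CAR and a CYP2B6 luciferase reporter.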 The method in brief:
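Luminescence read-out (ONE-Glo, 30 min, room temperature) from double-stable HepG2-CYP2B6-hCAR cells exposed 24 h to 15-point compound series in presence of 0.75 uM PK11195 final.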

Experiment [7] can be described thus: qHTS assay to identify small molecule antagonists of the estrogen related receptor signaling pathway with the pleiotropic PPARgamma coactivator (PGC) from Tox21 10K library - cell viability counter screen (AID 1224840; active means well fitted cell-killing curve with a large enough effect in the repeat runs, not every such curve was filed as active; further: nearly all actives have a fitted effect of over 40% in size). The method in brief: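 Compounds in DMSO, alongside positive and negative controls, were pinned onto PGC/ERR cells (2,000 per well). Exposure lasted 17.5 hours at 37 C, followed by a 30-minute CellTiter-Fluor incubation and fluorescence reading.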

Experiment [8] in a line: qHTS assay to identify small molecule antagonists of the estrogen related receptor signaling pathway with the pleiotropic PPARgamma coactivator (PGC) from Tox21 10K library (AID 1224841; call rule not given here; further: actives are mostly falling curves and most rising ones were filed inactive; nearly all actives have a fitted effect of over 50% in size; further: potency means the concentration at half of the fitted maximal effect). In short, it runs like this:
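Compound exposure ran 18 hours at 37 C in PGC/ERR cells (2,000/well) that had first rested 6 hours in a 37 C/5% CO2 incubator. Luciferase activity was then detected with One-Glo after a 30-minute room-temperature step.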

Experiment [9] can be described thus: qHTS assay to identify small molecule agonists of the estrogen related receptor signaling pathway with the pleiotropic PPARgamma coactivator (PGC) from Tox21 10K library (AID 1224842). Further: nearly all actives have a fitted effect of over 15% in size. Further: potency means the concentration at half of the fitted maximal effect. The method in brief:
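PGC/ERR reporter cells (NTP line) were seeded 2,000 per well, rested 6 h at 37 C/5% CO2, then pin-dosed with compounds in DMSO for 18 h at 37 C; luciferase read by One-Glo luminescence after 30 min at room temperature.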

Experiment [10] is described as follows: qHTS assay to identify small molecule agonists of the hypoxia (HIF-1) signaling pathway - cell viability counter screen (AID 1224844; calls by dose curve; further: nearly all actives have a fitted effect of over 50% in size). In short, it runs like this: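 Luminescent ATP content (CellTiter-Glo, 30 min, room temperature) served as the viability measure in HRE-bla ME-180 cells exposed to compounds for 17 hrs in low-serum medium (0.5% dialyzed FBS).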

Experiment [11] is described as follows: qHTS assay to identify small molecule agonists of H2AX (AID 1224845; active means well fitted activation curve with a large enough effect in the signal ratio in the repeat runs, not every such curve was filed as active; the % refers to the signal ratio). In short, it runs like this: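 Wild-type CHO-K1 cells plated overnight, then exposed 3 hr at 37C to compounds at 15 concentrations (0.76% DMSO). Lysed, then HTRF anti-pH2AX(S139)-cryptate/anti-H2AX-d2 detection after 24 hr at room temperature; emissions 665 and 620 nm.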
Experiment [12] in a line: qHTS assay to identify small molecule agonists of the hypoxia (HIF-1) signaling pathway (AID 1224846; active means well fitted activation curve with a large enough effect in the signal ratio in the repeat runs, not every such curve was filed as active; the % refers to the signal ratio). In short, it runs like this: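 Measured by blue/green FRET after loading CCF4-AM: beta-lactamase expressed from a hypoxia response element in ME-180 cells. Test agents were delivered in DMSO and left 17 hrs; cells had been plated 5 hrs earlier in low-serum (0.5% dialyzed FBS) medium.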

Experiment [13] in a line: qHTS assay to identify small molecule agonists of H2AX - cell viability counter screen (AID 1224847; calls by dose curve; further: top concentration of the series differs between compounds; nearly all actives have a fitted effect of over 30% in size). The method in brief: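 CHO-K1 wt, 1000 cells/well, o/n 37C; cpds 15 conc, 3 h 37C, 0.76% DMSO; CellTiter-Glo, 30 min RT, luminescence.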
The nature of experiment [14]: qHTS assay to identify small molecule antagonists of the estrogen related receptor (ERR) signaling pathway from Tox21 library (AID 1224848). Further: nearly all actives have a fitted effect of over 50% in size. In short, it runs like this: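 Screening used an ERR reporter line supplied by NTP, exposed for 18 h at 37 C to library compounds delivered in DMSO. Signal was luciferase luminescence developed with ONE-Glo at room temperature for 30 min.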

A short description of experiment [15]: qHTS assay to identify small molecule agonists of the estrogen related receptor (ERR) signaling pathway from Tox21 library (AID 1224849; calls by dose curve; further: nearly all actives have a fitted effect of over 15% in size). The following applies: ERR reporter cell line, ONE-Glo luciferase, 18 h; at 92.4 µM (top of the series) unless noted. The method in brief:
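We plated ERR reporter cells, waited 6 h, added compounds in DMSO by pin tool and incubated them 18 h at 37 C. ONE-Glo was then added and luminescence read after 30 min.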

A short description of experiment [16]: qHTS RealTime-Glo MT Cell Viability Assay in HepG2 cells - 24 hour (AID 1224867). Further: nearly all actives have a fitted effect of over 50% in size. In short, it runs like this: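 Cell number in HepG2 cultures estimated from NanoLuc luminescence generated by metabolic reduction of a prosubstrate by living cells. The homogeneous, nonlytic format allowed repeated reads at 0, 8, 16, 24, 32 and 40 h of compound exposure.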
Experiment [17] in a line: qHTS RealTime-Glo MT Cell Viability Assay in HEK293 cells - 32 hour (AID 1224868). Further: nearly all actives have a fitted effect of over 50% in size. Further: potency means the concentration at half of the fitted maximal effect. In short, it runs like this:
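Homogeneous bioluminescent viability format in HEK293 cells (600 cells/well). Following 5 h at 37 C/5% CO2, 23 nL compound was pintooled; the signal was measured repeatedly during 40 h incubation.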

Experiment [18] can be described thus: A CellTox Green Cytotoxicity Assay to monitor cytotoxicity in HEK293 cells - 0 hour (AID 1224869). Further: nearly all actives have a fitted effect of over 50% in size. In short, it runs like this:
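Each value comes from one timepoint of a single continuous run in which HEK293 cells with CellTox Green were exposed to compound for up to 40 h at 37 C, dye fluorescence rising with cell death.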

Experiment [19] has as its target Thyrotropin receptor (Homo sapiens) (UniProt P16473). As to the kind of experiment: qHTS assay to identify small molecule agonists of the thyroid stimulating hormone receptor (TSHR) signaling pathway (AID 1224843; calls by dose curve; further: nearly all actives have a fitted effect of over 45% in size). In short, it runs like this:
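Cell line HEK293 with TSHR; density 800/well. Exposure 30 min RT. Readout HTRF cAMP (cAMP-d2/anti-cAMP-cryptate), 1 h RT before reading.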

Inconclusive results are not listed. Where a structure was tested more than once in an assay, its records may differ in their call. The source made the active and inactive calls. Unless noted, the call rests on the fitted dose curve; in most records, active means well fitted curve in the direction sought with a large enough effect in the repeat runs; inconclusive means weak or mixed curves; inactive means no such curve, though single readings can be large; an effect the other way counts as inactive or inconclusive.
On the % scale 0 is the no-effect control and ±100 the full control effect.

Chain of Luciferin 4-monooxygenase (Photinus pyralis) (P08659 whole entry, looked up): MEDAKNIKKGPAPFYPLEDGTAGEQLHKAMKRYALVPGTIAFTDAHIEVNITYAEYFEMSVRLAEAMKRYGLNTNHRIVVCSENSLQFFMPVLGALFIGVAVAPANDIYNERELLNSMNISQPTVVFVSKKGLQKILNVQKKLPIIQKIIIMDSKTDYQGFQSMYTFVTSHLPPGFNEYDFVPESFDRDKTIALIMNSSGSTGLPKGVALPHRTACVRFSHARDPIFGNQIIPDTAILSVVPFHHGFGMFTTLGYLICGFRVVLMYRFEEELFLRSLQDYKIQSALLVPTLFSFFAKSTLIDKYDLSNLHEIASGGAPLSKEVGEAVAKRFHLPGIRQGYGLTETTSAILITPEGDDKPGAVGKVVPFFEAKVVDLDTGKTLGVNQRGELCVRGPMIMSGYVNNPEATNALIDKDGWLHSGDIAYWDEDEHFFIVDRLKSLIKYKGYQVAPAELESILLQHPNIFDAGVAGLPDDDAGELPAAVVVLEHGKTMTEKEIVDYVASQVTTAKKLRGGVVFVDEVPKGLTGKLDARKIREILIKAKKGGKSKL
Chain of Thyrotropin receptor (Homo sapiens) (P16473 whole entry, looked up): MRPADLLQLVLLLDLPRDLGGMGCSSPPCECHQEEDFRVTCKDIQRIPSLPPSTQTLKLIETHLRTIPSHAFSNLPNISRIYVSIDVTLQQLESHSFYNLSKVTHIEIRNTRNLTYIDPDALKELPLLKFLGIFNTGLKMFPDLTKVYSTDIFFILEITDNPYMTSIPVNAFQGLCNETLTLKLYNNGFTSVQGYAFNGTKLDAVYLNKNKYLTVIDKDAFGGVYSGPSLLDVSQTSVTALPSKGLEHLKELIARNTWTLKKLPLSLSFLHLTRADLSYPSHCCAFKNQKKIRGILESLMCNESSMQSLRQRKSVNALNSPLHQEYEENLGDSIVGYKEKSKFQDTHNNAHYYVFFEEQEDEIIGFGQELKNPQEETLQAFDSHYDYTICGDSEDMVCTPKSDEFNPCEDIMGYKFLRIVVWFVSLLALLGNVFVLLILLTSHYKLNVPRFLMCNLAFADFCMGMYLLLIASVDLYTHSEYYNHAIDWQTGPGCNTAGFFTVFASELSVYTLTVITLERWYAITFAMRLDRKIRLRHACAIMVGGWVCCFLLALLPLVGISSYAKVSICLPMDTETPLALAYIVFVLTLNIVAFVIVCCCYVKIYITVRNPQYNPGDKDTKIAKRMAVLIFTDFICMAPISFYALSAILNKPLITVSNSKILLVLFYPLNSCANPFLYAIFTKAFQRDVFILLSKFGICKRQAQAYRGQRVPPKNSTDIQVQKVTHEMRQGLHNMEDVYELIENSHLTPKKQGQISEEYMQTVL
Chain of Nuclear receptor subfamily 1 group I member 3 (Homo sapiens) (Q14994 whole entry, looked up): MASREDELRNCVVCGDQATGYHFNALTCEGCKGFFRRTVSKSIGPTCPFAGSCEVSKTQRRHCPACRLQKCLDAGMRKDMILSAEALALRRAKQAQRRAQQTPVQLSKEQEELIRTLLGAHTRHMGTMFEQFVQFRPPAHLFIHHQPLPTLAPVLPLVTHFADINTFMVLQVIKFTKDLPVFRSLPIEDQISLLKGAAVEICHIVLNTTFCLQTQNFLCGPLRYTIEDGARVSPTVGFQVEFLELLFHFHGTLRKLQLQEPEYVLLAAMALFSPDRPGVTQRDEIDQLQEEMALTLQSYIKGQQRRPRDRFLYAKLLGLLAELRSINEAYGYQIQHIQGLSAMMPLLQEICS

For the compound `O=C1c2ccccc2C(=O)c2c(O)ccc(O)c21`, the Potency entry in experiment [1], in experiment [2], in experiment [3], in experiment [4], in experiment [5] and in [7] was “inactive” in each case. Also, the Potency entry in experiment [9], in experiment [10], in [11], in [13], in experiment [14] and in experiment [16] was “inactive” each time. Also, the Potency result in experiment [17] and in experiment [18] was “inactive” throughout. Besides, the Potency in [6] was 48.6 µM (active); in [8], 0.545 µM (active). Moreover, the outcome in experiment [12] was inactive. In addition, the activity change, positive = activation in [15] was -2.45% (inactive).

On to `O=C(NS(=O)(=O)/C=C/c1ccccc1)c1ccc(F)cc1Cl`, for which the Potency entry in experiment [1], in [2], in [3], in [4], in [5] and in experiment [6] was “inactive” in each case. Besides, the Potency result in experiment [7], in experiment [8], in experiment [19], in experiment [10], in experiment [11] and in experiment [13] was “inactive” in each case. In addition, the Potency entry in [14], in experiment [16] and in experiment [18] was “inactive” throughout. Further, in experiment [9], the Potency is 13.7 µM (active). Further, in experiment [12], the result was inactive.

As for `CC(C)(C)CCCCCCOC(=O)c1ccccc1C(=O)OCCCCCCC(C)(C)C`, the Potency result in experiment [1], in experiment [2], in experiment [3], in experiment [4], in experiment [5] and in [6] was “inactive” each time. Moreover, the Potency result in experiment [7], in [9], in experiment [19], in experiment [11], in experiment [13] and in experiment [14] was “inactive” in each case. The Potency entry in [16], in experiment [17] and in experiment [18] was “inactive” each time. In experiment [12], the call was inactive. Further, the activity change, positive = activation in [15] is -3.55% (inactive).

For the compound `COC(=O)c1sccc1S(N)(=O)=O`, the Potency entry in experiment [1], in [2], in experiment [3], in [4], in experiment [5] and in [6] was “inactive” throughout. Further, the Potency entry in experiment [7], in experiment [8], in experiment [9], in experiment [19], in experiment [10] and in experiment [13] was “inactive” throughout. The Potency result in experiment [14], in [16], in experiment [17] and in [18] was “inactive” throughout. For the same compound, in experiment [12], the outcome was inactive. For the same compound, the activity change, positive = activation in experiment [15] is 0.3% (inactive).

In the case of `[Cl][Nd]([Cl])[Cl]`, the Potency entry in experiment [1], in experiment [3], in [4], in experiment [5], in experiment [6] and in [7] was “inactive” in each case. Further, the Potency entry in [8], in experiment [9], in experiment [19], in experiment [10], in experiment [11] and in [13] was “inactive” each time. Also, the Potency result in [14], in [16], in experiment [17] and in [18] was “inactive” in each case. In experiment [2], the Potency was 39.9 µM (active). Besides, the outcome in experiment [12] was inactive. In experiment [15], the activity change, positive = activation was -6.02% (inactive).

As for `COc1ccc2nc(S(=O)Cc3ncc(C)c(OC)c3C)[nH]c2c1` (stereo not drawn), the Potency is 53.8 µM (active) and inactive in experiment [1]; 31.3 µM (active) and inactive in experiment [2]; 60.4 µM (active) and inactive in [6]; 21.6 µM (active) and inactive in [17]. For the same compound, the Potency entry in [3], in [4], in experiment [5], in experiment [7], in experiment [19] and in experiment [10] was “inactive” throughout. For the same compound, the Potency result in [11], in experiment [13], in [16] and in experiment [18] was “inactive” throughout. In experiment [12], the compound was called inactive.

As to `O=C(O)CO`, the Potency entry in experiment [1], in experiment [2], in [3], in experiment [4], in experiment [5] and in experiment [6] was “inactive” each time. For the same compound, the Potency entry in experiment [7], in experiment [19], in experiment [10], in [11], in experiment [13] and in [16] was “inactive” throughout. Moreover, in experiment [17], the Potency entry was “inactive”. For the same compound, the call in experiment [12] was inactive.
